Our source for the Potency, outcome and activity change, negative = inhibition values is PubChem BioAssay (NCATS).

Inconclusive results are not listed. A number with no mark means an inactive call. The source made the active and inactive calls. Calls follow the shape of the dose curve; as a rule, active = well fitted inhibition curve with a large enough effect; inconclusive = small, poorly fitted or top-dose-only effect; inactive = flat fitted curve, though single readings scatter. *1 amine or outer side, *2 acyl side, *3 side chain or, on linkers, in order; H or OH if unused. Where a SMILES comes first, the peptide text is derived from it. Bridges are numbered along the chain shown (N, C = ends). [ ]: non-standard residue; d: D form. The star is where a group is joined. ξ: configuration not given here. X10 = NC1=NCCC(C(N[*:1])C(=O)[*:2])N1; ΔAla(3-NHCONH2) = NC(=O)NC=C(N)C(=O)O; ξβ3hOrn = NCCCC(N)CC(=O)*; Dap = NC[CH](N)C(=O)O

Assay [1] has as its target Glutathione peroxidase 1 (Homo sapiens) (UniProt P07203). Put plainly: Primary qHTS Assay for Inhibitors of Recombinant Selenoprotein Glutathione Peroxidase 1 (GPX1) (AID 1845191). The note with it: recombinant GPX1, GR-coupled NADPH fluorescence, 15 min; series mostly up to 48.8 µM. The gist of the method: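 Recombinant GPX1 (10 nM final) was preincubated with compound for 30 min at room temperature, then reacted with 1 mM GSH, 0.5 mM CHP, 0.5 mM NADPH and 100 nM glutathione reductase; NADPH fluorescence (340/450 nm) was read at 0 and 15 min.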

Assay [2] has as its target Phospholipid hydroperoxide glutathione peroxidase GPX4 (Homo sapiens) (UniProt P36969). Description: Primary qHTS Assay for Inhibitors of Recombinant Selenoprotein Glutathione Peroxidase 4 (GPX4) (AID 1845192). The conditions noted are these: recombinant GPX4, GR-coupled NADPH fluorescence, 15 min; series mostly up to 50 µM. The method, boiled down: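 GR-coupled readout: 100 nM GR, 1 mM GSH, 0.5 mM NADPH; NADPH fluorescence (ex 340/em 450 nm) read at t=0 and after 15 min RT. GPX4 200 nM, preincubated 30 min with compound; substrate 0.5 mM CHP.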
(Quantitative high-throughput screening tests each substance at several concentrations.)
% is scaled to controls: 0 for no effect and ±100 for the full control effect.
Also: nearly all actives have a fitted effect of over 65% in size.

Sequence of Phospholipid hydroperoxide glutathione peroxidase GPX4 (Homo sapiens) (P36969 whole entry, looked up): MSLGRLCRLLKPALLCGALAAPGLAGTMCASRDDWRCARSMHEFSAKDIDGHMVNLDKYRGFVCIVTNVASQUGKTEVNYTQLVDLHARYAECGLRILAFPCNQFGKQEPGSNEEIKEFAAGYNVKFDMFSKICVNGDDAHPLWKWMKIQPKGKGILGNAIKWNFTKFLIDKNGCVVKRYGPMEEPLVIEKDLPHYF
Sequence of Glutathione peroxidase 1 (Homo sapiens) (P07203 whole entry, looked up): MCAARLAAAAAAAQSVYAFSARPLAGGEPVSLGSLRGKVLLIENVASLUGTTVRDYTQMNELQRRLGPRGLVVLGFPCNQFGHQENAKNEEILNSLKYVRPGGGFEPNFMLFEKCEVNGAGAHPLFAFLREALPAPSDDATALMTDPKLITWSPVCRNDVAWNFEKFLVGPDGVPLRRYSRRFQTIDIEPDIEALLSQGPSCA

On to `OCCc1ccccc1`, for which the Potency result in assay [1] and in assay [2] was “inactive” each time.
For the compound `CCCC(=O)OCOC(=O)C1=C(C)NC(C)=C(C(=O)OC)C1c1cccc(Cl)c1Cl` (stereo not given), the Potency entry in assay [1] and in assay [2] was “inactive” in each case.
As to `CCC(CN)=C(c1ccccc1)c1ccccc1`, the Potency entry in assay [1] and in assay [2] was “inactive” throughout.
Regarding `CC(=O)N(CC(=O)N(C)C)c1ccccc1`, the Potency entry in assay [1] and in assay [2] was “inactive” throughout.
In the case of `CCCCCCCCCCCCCCCC[N+](C)(C)Cc1ccccc1`, the Potency entry in assay [1] and in assay [2] was “inactive” throughout.
As for `NCCCC(N)CC(=O)NCC1NC(=O)C(CO)NC(=O)C(N)CNC(=O)C(C2CCN=C(N)N2)NC(=O)C(=CNC(N)=O)NC1=O` (stereo not drawn) (H-[Dap]S[Dap](ξβ3hOrn)[ΔAla(3-NHCONH2)][X10]; lactam 1-C; configuration not given here), in assay [1], the outcome is “inactive [at 0.4 µM]”. Also, in assay [2], the activity change, negative = inhibition is 3.67% [at 0.409 µM].
For the compound `CO[C@@H]1[C@@H](O[C@@H]2O[C@H](C)[C@@H](O[C@H]3C[C@@](C)(O)[C@@H](O)[C@H](C)O3)[C@H](N(C)C)[C@H]2O)[C@@H](CC=O)C[C@@H](C)[C@@H](O[C@@H]2CC[C@H](N(C)C)[C@@H](C)O2)/C=C/C=C/C[C@@H](C)OC(=O)C[C@H]1OC(C)=O`, the Potency entry in assay [1] and in assay [2] was “inactive” throughout.
Take `N#CSCC(=O)O`: the Potency result in assay [1] and in assay [2] was “inactive” throughout.
Regarding `C[C@H]1C[C@@H]2[C@H]([C@@H](O)C[C@@]3(C)[C@H]2CC[C@]3(O)C(=O)CO)[C@@]2(C)C=CC(=O)C=C12`, the Potency entry in assay [1] and in assay [2] was “inactive” throughout.
As for `C[C@H]1C[C@H]2[C@@H]3CCC4=CC(=O)C=C[C@]4(C)[C@H]3C(=O)C[C@]2(C)[C@@]1(O)C(=O)CO`, the Potency entry in assay [1] and in assay [2] was “inactive” each time.
